zVAD death inh: L929 zVAD cell death inhibition; L929 zVAD necroptosis rescue, ATP luminescence, 24 h; with zVAD 60 µM; viability rescue, % at 10 µM; 220,000 tested, 0.38% active;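 active means activation, scaled between plate controls, above about 75%, limit read from the data; inactive means activation under that limit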;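 further: 0% = zVAD with DMSO and 100% = DMSO alone without zVAD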
TNF necrop inh: blocks TNF-alpha induced death of Jurkat FADD-/- cells | 220,000 tested, 0.068% active | Jurkat FADD-/- TNF necroptosis rescue, ATP luminescence, 24 h; 0 = TNF only, 100 = no-TNF cells | AID 463075 | activation (protection from cell death), % at 10 µM;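 active means activation, meaning protection from cell death, of at least 50% relative to plate controls; inactive means activation below 50%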;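 further: necroptosis triggered by 40 ng/mL TNF-alpha added together with compound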
Mcl1 Noxa PPI: disrupts binding of human Mcl-1 to Noxa peptide; Q07820; TR-FRET Mcl-1/Noxa peptide binding, 2 h; inhibition, % at 21.7 µM; 220,000 tested, 1.5% active;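 active means compounds that cut the protein-peptide binding signal by more than 50% relative to plate controls in a single-dose test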;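 further: His-tagged Mcl-1 with rhodamine Noxa BH3 peptide and terbium anti-His antibody; 0% = Mcl-1 plus Noxa peptide wells and 100% = peptide-only wells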
Target sequence (Q07820 whole entry, looked up): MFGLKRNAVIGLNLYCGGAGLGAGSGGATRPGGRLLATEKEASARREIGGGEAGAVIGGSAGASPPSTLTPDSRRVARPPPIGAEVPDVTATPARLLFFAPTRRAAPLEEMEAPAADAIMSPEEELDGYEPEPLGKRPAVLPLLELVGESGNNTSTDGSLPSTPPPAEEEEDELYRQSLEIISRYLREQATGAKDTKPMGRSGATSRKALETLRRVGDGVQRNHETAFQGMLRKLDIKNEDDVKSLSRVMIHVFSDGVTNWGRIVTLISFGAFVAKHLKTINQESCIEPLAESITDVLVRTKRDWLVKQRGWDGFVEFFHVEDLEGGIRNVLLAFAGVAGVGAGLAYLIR
Mcl1 Bid PPI: disrupts binding of human Mcl-1 to Bid peptide; 220,000 tested, 0.97% active; inhibition, % at 21.7 µM; TR-FRET Mcl-1/Bid-Dy647 peptide binding, 1536-well;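 active means compounds that cut the binding signal by more than half at the single screening dose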;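 further: His-tagged Mcl-1 with europium anti-His antibody binding Bid BH3 peptide; 0% = Mcl-1 plus peptide wells and 100% = peptide-only wells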
Bim-Mcl-1: human Bim-Mcl-1 interaction inhibition; 190,000 tested, 0.1% active; AID 1009; Bead-based flow cytometry, Bim peptide-Mcl-1 binding; inhibition, % at 10 µM; Q07820; in the data active means inhibition above about 40%;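 further: 0% = no compound tracer wells and 100% = peptide blocker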
m-calpain inh: blocks pig calpain II enzyme activity; purified calpain II, fluorogenic peptide substrate, 30 min; inhibition, % at 16 µM; 220,000 tested, 0.37% active;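 active means inhibition above about 50%, limit read from the data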
* hit, by the source's call; i = inactive; . = not tested or not shown. This is a sample that favours compounds with a hit; in the whole collection about 2.8% have one here.

SMILES	zVAD death inh	TNF necrop inh	Mcl1 Noxa PPI	Mcl1 Bid PPI	Bim-Mcl-1	m-calpain inh
COc1ccc2[nH]c(C)c(CCN3CCC(=O)C(C)C3C)c2c1 (configuration not stated)	3	3	19	-14	-3	60*
O=P(Oc1ccccc1)(Oc1ccccc1)c1ccccc1	0	-1	-22	-1	.	25
O=[N+]([O-])c1cccc(C2N3CCCN23)c1 (configuration not stated)	0	0	-2	2	1	-10
O=C1NC(=O)N(c2cccc(Br)c2)C(=O)/C1=C/c1ccsc1	3	0	35	-16	-2	-21
O=P(O)(Oc1ccccc1)OC(c1ccccc1)C(F)(F)C(F)(F)F (configuration not stated)	2	0	21	-18	0	-27
CC(C)[N+]12CCC(CC1)C(C(O)(c1ccccc1)c1ccccc1)C2 (configuration not stated)	-1	3	18	-80	.	-6
O=C(Cc1ccccc1)OCCNC(=O)c1cccnc1	-2	0	13	47	92*	-63
O=C1NC(=S)N(c2ccccc2F)C(=O)/C1=C\c1cccs1	2	-4	86*	32	-4	-33
COc1ccccc1N1CCN(Cc2ccc(F)cc2)CC1	-1	0	0	-11	0	14
COc1ccc(NC(=S)NC(NC(=O)CF)C(Cl)(Cl)Cl)cc1[N+](=O)[O-] (configuration not stated)	0	-4	18	-19	0	-12
Cc1ccc2c(c1Cl)NC(C(=O)O)C1CC(Sc3ccccc3[N+](=O)[O-])C(Cl)C21 (configuration not stated)	-1	0	97*	-37	.	-16
O=C(c1ccc2c3c(cccc13)CC2)C1CCCN(CC2CC2)C1 (configuration not stated)	13	8	18	-12	-1	i
CCOP(=O)(Cc1cc(C(C)=O)c(C)o1)OCC	1	0	12	-29	.	-11
CCOC(=O)c1c(/N=C/C2C(=O)NC(=S)NC2=O)sc(C)c1C	2	0	34	67*	-1	-11
C=CCn1c(O)c(C(C)=NCC2CCCO2)c(=O)[nH]c1=O (configuration not stated)	0	0	9	78*	.	-10
Cn1c(O)c(/C=C/C=Nc2ccccc2)c(=O)n(C)c1=S	1	-1	70*	56*	-4	-63
CCOc1ccc(-n2c(-c3ccoc3)nc3ccccc3c2=O)cc1	1	0	-7	96*	-1	16
COc1ccc(-n2c(O)c(C(C)=NCCc3c[nH]c4ccccc34)c(=O)[nH]c2=O)cc1	0	-4	14	-25	.	23
Cc1ccc(N2C(=O)NC(=O)/C(=C/C=C/c3ccco3)C2=O)cc1	1	-12	25	-36	-8	3
CCCCN(Cc1ccccc1)C1CCN(CCc2ccccc2)CC1	-1	3	51*	16	-7	-2
O=C1NC(=O)N(c2ccccc2)C(=O)/C1=C\c1ccc([N+](=O)[O-])o1	1	-1	63*	10	.	3
CNC(=O)O/N=C/c1nn(C(=O)C(C)(C)C)cc1Br	1	4	4	-17	.	-5
COc1ccc(CN2CCN(c3ccccc3F)CC2)cc1O	-2	1	27	81*	0	-25
CCCC1(CCC)C(=O)NC(=Nc2ccc(C)cc2)NC1=O	2	1	2	-18	-4	-8
COc1ccc2c(c1)NP(=S)(Oc1ccccc1)N2 (configuration not stated)	1	7	52*	-51	.	7
O=P(Nc1cccc(Cl)c1)(Oc1ccccc1)Oc1ccccc1	0	-2	6	18	1	60*
CCN(CC)C(=O)c1ccc2c(c1)C1C(Cl)C(Sc3ccccc3[N+](=O)[O-])CC1C(C(=O)O)N2 (configuration not stated)	0	-8	63*	-1	.	13
CN1C2CCC1CC(=NO)C2	0	0	3	-12	0	-12
O=C(COc1ccccc1)N1CCN(Cc2c[nH]c3ccccc23)CC1	1	0	34	68*	1	-7
O=Cc1c(C(=O)O)n(Cc2ccc(Cl)cc2)c2ccccc12	2	1	65*	-16	-11	-50

Compound activity as filed in PubChem.
